Source: PubChem (several laboratories)
A selection: hits, their analogues and other compounds. The true share with any hit is near 0.5%.
Tat transport – inhibitors of E. coli Tat protein transport; AID 488895; inhibition, % at 10 µM; E. coli MC4100 TorA-mCherry Tat export, fluorescence; 340,000 compounds, 0.036% hits;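 active = mean replicate inhibition at least 50% and at least half of replicates individually reaching 50%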;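 note: exported cargo escapes ClpAP degradation while cytoplasmic cargo is degraded and loses fluorescence; 0% = median of neutral control wells and 100% = median of NaSCN control wells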
phage Ecoli inh – E. coli growth loss with phage present; growth absorbance; inhibition, % at 11.9 µM; 360,000 compounds, 0.26% hits; in the data active = inhibition above about 11%
E coli growth-1 – E. coli growth inhibition; Escherichia coli growth, OD600, 23 h; active compounds read low; OD600 absorbance (test concentration not listed); 330,000 compounds, 0.21% hits;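 active = OD600 absorbance below the run mean of sample wells minus 3.6 SD, in any replicate, cut at about 0.56 in these data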
E coli growth-2 – reduces bacterial viability in AddAB counter-screen; AID 449728; 330,000 compounds, 0.27% hits; E. coli V3065 growth, OD600 absorbance, 18 h; inhibition, % at 11.9 µM;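 active = inhibition above the campaign's mean inhibition across all tested compounds plus 3 SD, cut at about 9.9% in these data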;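 note: uninfected addAB+ strain grown without phage in ampicillin broth; 0% = DMSO wells and 100% = ciprofloxacin 0.95 µg/ml wells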
AddAB inh – less growth of phage-infected E. coli with AddAB; 330,000 compounds, 0.29% hits; inhibition, % at 11.9 µM; E. coli expressing H. pylori AddAB, absorbance growth; in the data active = inhibition above about 12%;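 note: 0% = vehicle wells of infected cells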
AddAB confirm – confirmation screen: growth loss of phage-infected E. coli expressing H. pylori AddAB; E. coli V3065 expressing H. pylori AddAB, T4 phage, OD; T4 phage with gene 2 nonsense mutations; shares compounds with AddAB inh; inhibition, % at 11.9 µM; 880 compounds, 64% hits;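 active = mean inhibition above a set limit taken from the earlier primary screen, cut at about 13% in these data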;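 note: higher means less bacterial growth since AddAB block lets phage replicate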
RecBCD counter – reduces growth of phage-infected RecBCD+ E. coli, AddAB inhibitor counter-screen; AID 488955; 880 compounds, 73% hits; inhibition, % at 11.9 µM; E. coli V66 + mutant T4 phage, OD growth; shares compounds with AddAB inh;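 active = mean inhibition above the mean of solvent-only control wells plus 3 SD, cut at about 4% in these data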;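 note: optical density read after an 18 h incubation at 37 °C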
bact viab count – counter-screen: bacterial growth inhibition; shares compounds with AddAB inh; bacterial viability, absorbance (AddAB counterscreen); inhibition, % at 11.9 µM; 880 compounds, 35% hits; AID 488956; in the data active = inhibition above about 25%
RecBCD conf – growth loss of phage-infected V66 E. coli, RecBCD confirmation screen; shares compounds with phage Ecoli inh; E. coli V66 + T4 2- phage, growth OD; inhibition, % at 11.9 µM; 890 compounds, 45% hits;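 active = mean inhibition over triplicates exceeding the hit threshold derived in the original primary screen, cut at about 11% in these data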
Ecoli viability – bacterial viability inhibition counter-screen for RecBCD; E. coli viability, absorbance (OD) growth; shares compounds with phage Ecoli inh; AID 651983; 890 compounds, 29% hits; inhibition, % at 11.9 µM; in the data active = inhibition above about 20%;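 note: E. coli strain V66 grown with compound alone and no phage infection; 0% = bacteria with DMSO vehicle only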
AddAB phage OD – growth loss of phage-infected AddAB E. coli, RecBCD counter-screen | shares compounds with phage Ecoli inh | E. coli expressing H. pylori AddAB + T4 phage, OD growth; gene 2 mutant T4, recBCD-deleted host | inhibition, % at 11.9 µM | 890 compounds, 45% hits;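 active = mean inhibition above the solvent-only control wells' mean plus 3 SD, cut at about 22% in these data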;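 note: higher means less bacterial growth from phage killing when AddAB is blocked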
Active calls of the source: *; · = no result shown.

SMILES	Tat transport	phage Ecoli inh	E coli growth-1	E coli growth-2	AddAB inh	AddAB confirm	RecBCD counter	bact viab count	RecBCD conf	Ecoli viability	AddAB phage OD
CCOC(=O)c1c(N=CN(C)C)sc(C)c1C	·	·	0.64	·	·	·	·	·	·	·	·
CCC(=O)NC(c1ccc(OC)cc1)c1cc(Cl)c2cccnc2c1O (stereo not drawn)	0	21*	0.65	23*	26*	21*	23*	18	13*	17	21*
CC(=O)OC(COc1c2ccoc2cc2oc(=O)ccc12)C(C)(C)O (stereo not drawn)	·	·	0.65	·	·	·	·	·	·	·	·
CC(=NNC(=O)c1c([N+](=O)[O-])c(C)nn1C)c1ccc(NC(=O)c2ccc(C)o2)cc1	·	·	0.72	·	·	·	·	·	·	·	·
CC(=NNC(=O)c1ccco1)c1cc2ccccc2o1	·	·	0.66	·	·	·	·	·	·	·	·
Cc1nnc(SCC2=C(C(=O)O)N3C(=O)C(NC(=O)Cn4nc(C(F)F)c(Cl)c4C)C3SC2)s1 (stereo not drawn)	17	4	0.62	2	-1	·	·	·	·	·	·
C=CCN1C(=O)[C@@H]2Cc3c([nH]c4ccccc34)C(c3cc(OC)c(OC)c(OC)c3)N2C1=S (stereo partly drawn)	-6	6	0.69	-2	-1	·	·	·	·	·	·
CCn1cc(C(=O)O)c(=O)c2cc(F)c(N3CCN(C(=S)NC(=O)c4ccccc4C)CC3)cc21	59*	97*	0.071*	100*	99*	99*	101*	100*	104*	105*	104*
COc1ccc(Cc2c(N)nc(C)nc2N)cc1	-6	5	0.64	-1	2	·	·	·	·	·	·
CCN(CC)c1ccc(/C=N/NC(=O)c2nnn(-c3nonc3N)c2C(C)C)c(O)c1	-32	11*	·	20*	27*	11	16*	7	6	9	8
COC(=O)N/N=C/c1ccc([N+](=O)[O-])o1	2	19*	·	79*	97*	99*	21*	67*	13*	18	103*
CCN1CSC(=S)N(Cc2ccccc2)C1	-37	0	0.54	-1	1	·	·	·	·	·	·
O=C(CNC(=O)C1COc2ccccc2O1)NN=Cc1cccc(O)c1 (stereo not drawn)	·	·	0.69	·	·	·	·	·	·	·	·
CCCCN(CCCC)C(=O)c1cn(CC)c2cc(N3CCN(C)CC3)c(F)cc2c1=O	71*	98*	0.049*	101*	102*	104*	102*	103*	100*	101*	100*
Cc1cn([C@H]2C[C@H](O)[C@@H](COS(=O)(=O)O)O2)c(=O)[nH]c1=O	-8	0	·	0	1	·	·	·	·	·	·
O=C1c2cccnc2-c2ncccc21	-2	2	0.71	1	0	·	·	·	·	·	·
O=C(Cn1c(CO)nc2ccccc21)Nc1ccc2c(c1)OCCCO2	-5	12*	0.69	14*	12*	9	12*	10	5	8	4
CC(=NNC1=NCCN1)c1ccc(Cl)cc1	·	·	0.61	·	·	·	·	·	·	·	·
CCCOc1ccc(C=NNc2ccccn2)cc1OC	·	·	0.72	·	·	·	·	·	·	·	·
CC(=O)Nc1ccc(Sc2ccc([N+](=O)[O-])o2)cc1	-22	21*	0.55	·	·	·	·	·	15*	17	72*
Cc1cc(C)c(S(=O)(=O)N/N=C/c2ccc([N+](=O)[O-])o2)c(C)c1	2	3	·	·	·	·	·	·	·	·	·
O=c1cc2oc3cc(O)c(O)cc3c(-c3ccccc3[N+](=O)[O-])c-2cc1O	0	11*	0.78	12*	13*	10	12*	4	7	8	9
CCCOc1ccc(C(=O)NC(=S)N2CCN(c3ncc4c(=O)c(C(=O)O)cn(CC)c4n3)CC2)cc1	·	3	·	·	·	·	·	·	·	·	·
CCCCCOc1ccc(CSC(=N)N)cc1[N+](=O)[O-]	-21	13*	0.53*	13*	13*	15*	9.7*	12	2	4	14
COc1ccc(-c2oc3c(OC)c(OC)c(OC)c(O)c3c(=O)c2OC)cc1OC	3	12*	0.7	8	13*	8	4.1*	6	4	6	5
SMILES	Tat transport	phage Ecoli inh	E coli growth-1	E coli growth-2	AddAB inh	AddAB confirm	RecBCD counter	bact viab count	RecBCD conf	Ecoli viability	AddAB phage OD
CCn1cc(C(=O)O)c(=O)c2cc(F)c(N3CCN(S(=O)(=O)c4ccc(Br)cc4)CC3)cc21	·	·	·	0	8	·	·	·	·	·	·
C=CCNC(=S)N1CCN(c2cc3c(cc2F)c(=O)c(C(=O)O)cn3CC)CC1	7	41*	0.076*	99*	100*	103*	101*	104*	103*	105*	104*
CC1CN(C(C)CO)C(=O)c2cccc(NC(=O)Nc3ccccc3)c2OC1CN(C)S(=O)(=O)c1ccc(F)cc1 (stereo not drawn)	·	·	0.69	·	·	·	·	·	·	·	·
Oc1c(C(c2ccccc2Cl)N2CCCC2)ccc2cccnc12 (stereo not drawn)	10	16*	0.38*	24*	25*	13*	12*	1	4	6	16
COc1ccc(C=NN=C2SC(CC(=O)O)C(=O)N2c2ccc(O)cc2)cc1OC (stereo not drawn)	·	·	0.66	·	·	·	·	·	·	·	·
[N-]=[N+]=NC1C[C@H](n2ccc(=O)[nH]c2=O)O[C@@H]1CO (stereo partly drawn)	-1	32*	·	38*	37*	94*	20*	77*	41*	28*	85*
CCn1cc(C(=O)NCCN(C)C)c(=O)c2cc(F)c(N3CCN(C)CC3)cc21	8	96*	0.052*	98*	101*	104*	99*	104*	49*	87*	99*
NC(=O)N/N=C/c1ccc([N+](=O)[O-])o1	-2	63*	·	101*	101*	98*	40*	98*	34*	57*	103*
S=C(NCCc1ccccc1)NC1CCCCCC1	-1	2	0.65	3	2	·	·	·	·	·	·
